Results filed as inconclusive are left out. The source made the active and inactive calls. Unless noted, the call rests on the fitted dose curve; in most records, active means well fitted curve in the direction sought with a large enough effect in the repeat runs; inconclusive means weak or mixed curves; inactive means no such curve, though single readings can be large; an effect the other way counts as inactive or inconclusive.
What was measured:
[1] = target: Thyrotropin-releasing hormone receptor (Homo sapiens) (UniProt P34981); test: qHTS assay to identify small molecule agonists of the thyrotropin-releasing hormone receptor (TRHR) signaling pathway (AID 1346891; calls by dose curve; further: series mostly up to about 58 µM)
Sequence of Thyrotropin-releasing hormone receptor (Homo sapiens) (P34981 whole entry, looked up): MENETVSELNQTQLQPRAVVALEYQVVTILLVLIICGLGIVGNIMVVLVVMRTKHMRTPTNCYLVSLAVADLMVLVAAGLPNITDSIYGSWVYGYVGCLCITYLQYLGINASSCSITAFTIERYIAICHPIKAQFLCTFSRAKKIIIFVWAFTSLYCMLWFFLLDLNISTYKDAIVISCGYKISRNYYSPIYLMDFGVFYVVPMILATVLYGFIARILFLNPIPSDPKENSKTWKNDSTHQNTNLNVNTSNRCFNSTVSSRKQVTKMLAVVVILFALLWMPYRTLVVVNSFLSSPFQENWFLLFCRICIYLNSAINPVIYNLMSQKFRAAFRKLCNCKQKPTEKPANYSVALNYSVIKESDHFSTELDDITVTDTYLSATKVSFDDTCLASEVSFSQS
Method in brief: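 Screening of agonists relied on calcium signalling in HEK293 cells expressing human TRHR: dye loading 2 h at 37 °C preceded compound addition and a 3-min fluorescence time course.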

[2] = Human pregnane X receptor (PXR) small molecule agonists, qHTS cell viability counter screen (AID 1346977); further: nearly all actives have a fitted effect of over 50% in size; further: potency means the concentration at half of the fitted maximal effect
Method in brief: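 Tox21 qHTS format; PXR-Luc HepG2, 2,000/well, charcoal-stripped FBS 5%. Cpd exposure 24hr. Read: CellTiter-Fluor fluorescence, multiplexed with luciferase.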

[3] = Caspase-3/7 induction in HepG2 cells by small molecules, qHTS assay (AID 1346978); further: nearly all actives have a fitted effect of over 15% in size
Method in brief: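 Wild-type HepG2 cells, 2,000/well, settled 5 hr at 37 C and 5% CO2, then compound-treated for 17 hr; caspase-3/7 activity read by luminescent Caspase-Glo 3/7 after 30 min at room temperature.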

[4] = Caspase-3/7 induction in CHO-K1 cells by small molecules, qHTS cell viability counter screen (AID 1346979); further: nearly all actives have a fitted effect of over 35% in size; further: potency means the concentration at half of the fitted maximal effect
Method in brief: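 CellTiter-Fluor viability check, qHTS format: wild-type CHO-K1, 16hr compound treatment, 1hr reagent incubation, fluorescence read.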

[5] = Caspase-3/7 induction in CHO-K1 cells by small molecules, qHTS assay (AID 1346980); further: nearly all actives have a fitted effect of over 15% in size
Method in brief: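 Wild-type CHO-K1 cells exposed to compounds for 17hr at 37 C, 5% CO2. Caspase-3/7 activity then measured by Caspase-Glo 3/7 luminescence after 30min at room temperature.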

[6] = Caspase-3/7 induction in HepG2 cells by small molecules, qHTS cell viability counter screen (AID 1346981); further: series mostly up to about 92 µM; nearly all actives have a fitted effect of over 30% in size
Method in brief: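 Fluorescence read-out of live-cell protease activity (CellTiter-Fluor) after 1 hr with reagent. This was measured in the same wells as the caspase-3/7 luminescence, on HepG2 cells exposed to DMSO-dissolved compounds for 16 hr at 37 C.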

[7] = target: Nuclear receptor subfamily 1 group I member 2 (Homo sapiens) (UniProt O75469); test: Human pregnane X receptor (PXR) small molecule agonists, qHTS assay (AID 1346982); further: nearly all actives have a fitted effect of over 35% in size; further: potency means the concentration at half of the fitted maximal effect
Sequence of Nuclear receptor subfamily 1 group I member 2 (Homo sapiens) (O75469 whole entry, looked up): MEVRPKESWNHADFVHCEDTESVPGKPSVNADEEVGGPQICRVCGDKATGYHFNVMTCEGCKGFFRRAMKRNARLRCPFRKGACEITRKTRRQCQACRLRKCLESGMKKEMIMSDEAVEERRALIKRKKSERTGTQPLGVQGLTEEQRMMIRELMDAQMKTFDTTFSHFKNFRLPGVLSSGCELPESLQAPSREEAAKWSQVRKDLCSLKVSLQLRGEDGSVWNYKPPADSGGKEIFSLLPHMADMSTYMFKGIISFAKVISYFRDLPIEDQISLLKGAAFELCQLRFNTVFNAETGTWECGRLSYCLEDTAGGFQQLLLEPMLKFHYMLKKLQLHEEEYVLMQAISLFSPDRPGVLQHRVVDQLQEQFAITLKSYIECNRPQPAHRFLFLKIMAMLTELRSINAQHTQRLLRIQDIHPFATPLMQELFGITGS
Method in brief: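 HepG2 PXR-Luc reporter line, 5% charcoal-stripped FBS; 5 hr pre-incubation, compound (DMSO) 24 hr at 37 C/5% CO2; ONE-Glo 30 min RT; luminescence read-out.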

[8] = target: Cytochrome P450 2C19 (Homo sapiens) (UniProt P33261); test: Cytochrome P450 Family 2 Subfamily C Member 19 (CYP2C19) small molecule antagonists: luciferase reporter qHTS assay (AID 1671197); further: nearly all actives have a fitted effect of over 65% in size; further: potency means the concentration at half of the fitted maximal effect
Sequence of Cytochrome P450 2C19 (Homo sapiens) (P33261 whole entry, looked up): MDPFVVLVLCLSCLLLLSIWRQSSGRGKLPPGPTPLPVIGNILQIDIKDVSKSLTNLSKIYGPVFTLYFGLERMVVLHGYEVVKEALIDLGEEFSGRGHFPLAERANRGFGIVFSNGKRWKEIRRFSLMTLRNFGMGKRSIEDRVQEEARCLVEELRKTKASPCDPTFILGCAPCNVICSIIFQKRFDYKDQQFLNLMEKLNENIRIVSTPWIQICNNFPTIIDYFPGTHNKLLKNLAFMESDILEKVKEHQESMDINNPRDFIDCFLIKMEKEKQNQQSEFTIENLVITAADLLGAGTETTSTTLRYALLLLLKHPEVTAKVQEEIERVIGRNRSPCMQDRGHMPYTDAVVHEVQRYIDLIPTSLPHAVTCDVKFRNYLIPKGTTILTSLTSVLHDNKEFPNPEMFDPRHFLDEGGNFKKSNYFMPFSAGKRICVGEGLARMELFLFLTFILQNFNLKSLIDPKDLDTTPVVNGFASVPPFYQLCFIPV
Method in brief: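 Luminescent readout of CYP2C19 activity: luciferin product detected 20 min after adding detection reagent. Before that, compound and enzyme-substrate mix preincubated 10 min at room temperature; NADPH-regenerating system started a 1 h, 37C reaction. Ketoconazole as positive control.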

[9] = target: Cytochrome P450 2C9 (Homo sapiens) (UniProt P11712); test: Cytochrome P450 Family 2 Subfamily C Member 9 (CYP2C9) small molecule antagonists: luciferase reporter qHTS assay (AID 1671198); further: nearly all actives have a fitted effect of over 50% in size; further: potency means the concentration at half of the fitted maximal effect
Sequence of Cytochrome P450 2C9 (Homo sapiens) (P11712 whole entry, looked up): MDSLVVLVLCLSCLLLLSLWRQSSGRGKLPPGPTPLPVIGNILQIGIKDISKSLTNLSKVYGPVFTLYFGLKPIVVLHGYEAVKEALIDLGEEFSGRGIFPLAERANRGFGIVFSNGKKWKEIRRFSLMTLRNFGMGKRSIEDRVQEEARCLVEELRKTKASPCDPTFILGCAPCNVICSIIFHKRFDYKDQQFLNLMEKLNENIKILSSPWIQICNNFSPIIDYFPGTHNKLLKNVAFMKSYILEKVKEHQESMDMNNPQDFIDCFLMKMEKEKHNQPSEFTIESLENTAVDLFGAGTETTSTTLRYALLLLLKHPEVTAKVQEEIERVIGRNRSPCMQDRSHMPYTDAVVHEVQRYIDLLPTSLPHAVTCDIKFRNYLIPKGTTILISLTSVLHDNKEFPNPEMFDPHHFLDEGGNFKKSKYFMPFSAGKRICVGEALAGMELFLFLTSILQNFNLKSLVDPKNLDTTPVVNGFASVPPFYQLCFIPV
Method in brief: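 P450-Glo proluciferin substrate with CYP2C9 enzyme; 10 min RT preincubation, then NADPH regeneration 1 h at 37C; luciferin detection reagent 20 min RT, luminescence in relative luminescence units.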

[10] = target: Cytochrome P450 1A2 (Homo sapiens) (UniProt P05177); test: Cytochrome P450 Family 1 Subfamily A Member 2 (CYP1A2) small molecule antagonists: luciferase reporter qHTS assay (AID 1671199); further: nearly all actives have a fitted effect of over 50% in size; further: potency means the concentration at half of the fitted maximal effect
Sequence of Cytochrome P450 1A2 (Homo sapiens) (P05177 whole entry, looked up): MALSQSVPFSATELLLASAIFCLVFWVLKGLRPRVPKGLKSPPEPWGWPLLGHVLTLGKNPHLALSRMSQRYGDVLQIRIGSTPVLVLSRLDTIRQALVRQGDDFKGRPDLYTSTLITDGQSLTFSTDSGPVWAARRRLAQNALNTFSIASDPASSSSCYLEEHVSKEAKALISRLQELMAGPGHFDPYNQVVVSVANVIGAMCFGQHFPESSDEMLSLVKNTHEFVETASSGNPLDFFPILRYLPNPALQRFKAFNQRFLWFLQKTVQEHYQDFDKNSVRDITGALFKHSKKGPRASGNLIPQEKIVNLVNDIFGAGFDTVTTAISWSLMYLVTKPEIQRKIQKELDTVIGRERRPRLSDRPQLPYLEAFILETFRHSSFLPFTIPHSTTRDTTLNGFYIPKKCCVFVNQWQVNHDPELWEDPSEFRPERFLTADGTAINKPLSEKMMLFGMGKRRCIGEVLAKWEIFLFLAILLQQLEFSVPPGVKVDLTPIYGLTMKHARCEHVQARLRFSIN
Method in brief: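 Luminescence readout (relative luminescence units) after luciferin detection reagent, 20 min RT. Preceded by 1 h room-temperature CYP1A2 reaction with NADPH regeneration solution following 10 min compound preincubation with enzyme and proluciferin substrate. Furafylline positive control.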

[11] = target: Cytochrome P450 3A4 (Homo sapiens) (UniProt P08684); test: Cytochrome P450 Family 3 Subfamily A Member 4 (CYP3A4) small molecule antagonists: luciferase reporter qHTS assay (AID 1671201); further: nearly all actives have a fitted effect of over 50% in size; further: potency means the concentration at half of the fitted maximal effect
Sequence of Cytochrome P450 3A4 (Homo sapiens) (P08684 whole entry, looked up): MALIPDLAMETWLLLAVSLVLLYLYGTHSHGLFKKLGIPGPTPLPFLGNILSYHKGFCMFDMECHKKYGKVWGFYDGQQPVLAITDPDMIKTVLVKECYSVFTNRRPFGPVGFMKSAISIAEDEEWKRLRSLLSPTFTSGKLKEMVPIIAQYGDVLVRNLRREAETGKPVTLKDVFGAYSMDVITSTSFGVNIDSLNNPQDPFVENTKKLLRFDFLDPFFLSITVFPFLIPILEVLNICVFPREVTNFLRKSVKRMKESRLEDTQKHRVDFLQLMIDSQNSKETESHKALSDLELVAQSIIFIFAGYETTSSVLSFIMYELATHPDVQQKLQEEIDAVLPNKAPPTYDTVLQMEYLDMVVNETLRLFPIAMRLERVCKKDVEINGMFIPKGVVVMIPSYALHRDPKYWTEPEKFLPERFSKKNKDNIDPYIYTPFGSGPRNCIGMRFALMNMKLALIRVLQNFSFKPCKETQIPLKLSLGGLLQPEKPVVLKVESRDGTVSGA
Method in brief: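 Proluciferin-to-luciferin conversion by CYP3A4, NADPH-regenerated, 1 h RT; luminescence read as RLU. Ketoconazole as control.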

[12] = target: Voltage-gated inwardly rectifying potassium channel KCNH2 (Homo sapiens) (UniProt Q12809); test: Human Ether-a-go-go-Related Gene (hERG) channel small molecule antagonists: fluorescence cell-based qHTS assay (AID 1671200); further: nearly all actives have a fitted effect of over 50% in size; further: potency means the concentration at half of the fitted maximal effect
Sequence of Voltage-gated inwardly rectifying potassium channel KCNH2 (Homo sapiens) (Q12809 whole entry, looked up): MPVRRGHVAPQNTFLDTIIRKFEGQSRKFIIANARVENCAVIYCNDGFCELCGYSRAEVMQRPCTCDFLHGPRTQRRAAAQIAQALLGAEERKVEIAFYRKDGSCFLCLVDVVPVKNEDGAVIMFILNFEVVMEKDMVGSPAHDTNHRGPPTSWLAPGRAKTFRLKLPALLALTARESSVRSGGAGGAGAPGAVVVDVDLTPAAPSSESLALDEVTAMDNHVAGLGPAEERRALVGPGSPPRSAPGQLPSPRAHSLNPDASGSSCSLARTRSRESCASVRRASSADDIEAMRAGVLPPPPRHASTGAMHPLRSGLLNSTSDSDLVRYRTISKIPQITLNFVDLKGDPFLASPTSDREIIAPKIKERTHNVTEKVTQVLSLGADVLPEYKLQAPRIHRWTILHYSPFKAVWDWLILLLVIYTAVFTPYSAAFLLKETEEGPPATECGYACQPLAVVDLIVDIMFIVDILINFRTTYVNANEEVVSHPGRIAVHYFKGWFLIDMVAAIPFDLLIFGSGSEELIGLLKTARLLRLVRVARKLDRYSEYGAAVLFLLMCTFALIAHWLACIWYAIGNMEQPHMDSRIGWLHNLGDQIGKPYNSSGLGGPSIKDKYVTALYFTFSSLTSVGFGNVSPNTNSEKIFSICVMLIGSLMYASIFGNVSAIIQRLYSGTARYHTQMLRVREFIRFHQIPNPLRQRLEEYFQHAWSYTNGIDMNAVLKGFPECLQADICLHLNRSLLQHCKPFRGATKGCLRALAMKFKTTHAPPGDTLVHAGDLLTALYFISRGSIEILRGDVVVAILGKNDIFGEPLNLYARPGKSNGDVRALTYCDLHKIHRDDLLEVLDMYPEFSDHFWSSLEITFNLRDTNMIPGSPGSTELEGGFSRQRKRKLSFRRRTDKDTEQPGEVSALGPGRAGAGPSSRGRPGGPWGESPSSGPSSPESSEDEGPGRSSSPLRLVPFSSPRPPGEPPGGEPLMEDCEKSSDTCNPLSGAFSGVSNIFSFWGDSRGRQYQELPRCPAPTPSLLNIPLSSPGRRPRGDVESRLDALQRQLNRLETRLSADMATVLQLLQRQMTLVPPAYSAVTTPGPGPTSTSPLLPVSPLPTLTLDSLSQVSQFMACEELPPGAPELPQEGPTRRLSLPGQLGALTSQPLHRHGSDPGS
Method in brief: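 Kinetic two-minute fluorescence traces, sampled at 1 s, were collected following thallium stimulus of U2OS cells (1000 per well) that had been cultured overnight at 37 C and loaded with FluxOR II.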

[13] = target: Nuclear receptor subfamily 1 group I member 2 (Homo sapiens) (UniProt O75469); test: CYP3A4 induction through human pregnane X receptor (PXR) by small molecules, qHTS assay (AID 1346984); further: nearly all actives have a fitted effect of over 40% in size
Method in brief: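 HepG2-derived DPX-2 line carrying PXR plus a CYP3A4-promoter luciferase reporter; cells plated 5 hr, compound-exposed 24 hr at 37C. CYP3A4 activity probed with 3uM (final) Luciferin-IPA for 3hr, then luciferase read after One-Glo.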

[14] = target: Nuclear receptor subfamily 1 group I member 2 (Homo sapiens) (UniProt O75469); test: Human pregnane X receptor (PXR) activation by small molecules, qHTS assay (AID 1346985); further: nearly all actives have a fitted effect of over 40% in size
Method in brief: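 DPX-2 cells (HepG2 co-transfected with a PXR response element and a CYP3A4-promoter luciferase construct) were seeded at 2,000 per well, rested 5 hr at 37C, then exposed to DMSO-dissolved compounds for 24 hr. Activation was read as luciferase luminescence.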

[15] = target: Cytochrome P450 2D6 (Homo sapiens) (UniProt P10635); test: Cytochrome P450 Family 2 Subfamily D Member 6 (CYP2D6) small molecule antagonists: luciferase reporter qHTS assay (AID 1671196); further: nearly all actives have a fitted effect of over 50% in size; further: potency means the concentration at half of the fitted maximal effect
Sequence of Cytochrome P450 2D6 (Homo sapiens) (P10635 whole entry, looked up): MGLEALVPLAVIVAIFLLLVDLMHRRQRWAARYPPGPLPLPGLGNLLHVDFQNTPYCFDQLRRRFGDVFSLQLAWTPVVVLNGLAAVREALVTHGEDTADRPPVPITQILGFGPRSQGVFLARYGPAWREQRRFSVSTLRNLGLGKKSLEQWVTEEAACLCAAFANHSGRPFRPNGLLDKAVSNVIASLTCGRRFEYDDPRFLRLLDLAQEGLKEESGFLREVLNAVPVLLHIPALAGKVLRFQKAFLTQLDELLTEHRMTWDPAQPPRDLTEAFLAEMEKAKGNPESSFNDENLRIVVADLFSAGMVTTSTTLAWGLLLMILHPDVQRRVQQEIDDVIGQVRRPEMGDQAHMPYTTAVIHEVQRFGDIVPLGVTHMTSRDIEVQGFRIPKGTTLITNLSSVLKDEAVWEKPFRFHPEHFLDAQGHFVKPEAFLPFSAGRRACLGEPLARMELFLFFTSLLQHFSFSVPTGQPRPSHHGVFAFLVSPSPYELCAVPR
Method in brief: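 Luminogenic proluciferin substrate, CYP2D6 enzyme; 10 min RT preincubation with compound, NADPH regeneration system added, 1 h RT. Stop/detection reagent, 20 min RT, luminescence read (RLU). Signal proportional to CYP activity.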

[16] = target: Nuclear receptor subfamily 1 group I member 2 (Rattus norvegicus) (UniProt Q9R1A7); test: Rat pregnane X receptor (rPXR) activation by small molecules, qHTS assay (AID 1346983); settings: rPXR luciferase reporter cells, One-Glo luminescence, 24 h; max activation: active compounds read high; further: nearly all actives have a fitted effect of over 20% in size; further: potency means the concentration at half of the fitted maximal effect
Sequence of Nuclear receptor subfamily 1 group I member 2 (Rattus norvegicus) (Q9R1A7 whole entry, looked up): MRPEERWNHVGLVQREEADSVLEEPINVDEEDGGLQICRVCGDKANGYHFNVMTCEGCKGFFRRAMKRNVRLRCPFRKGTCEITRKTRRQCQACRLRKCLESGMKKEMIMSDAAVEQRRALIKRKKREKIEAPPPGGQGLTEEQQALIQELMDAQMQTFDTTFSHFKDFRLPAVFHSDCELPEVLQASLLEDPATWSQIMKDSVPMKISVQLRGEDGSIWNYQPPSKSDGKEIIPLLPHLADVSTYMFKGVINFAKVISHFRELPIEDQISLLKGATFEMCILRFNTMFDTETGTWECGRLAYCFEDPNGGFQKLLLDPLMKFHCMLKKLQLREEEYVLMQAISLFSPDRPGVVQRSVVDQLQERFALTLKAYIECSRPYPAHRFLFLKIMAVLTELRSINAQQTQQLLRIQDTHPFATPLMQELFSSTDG
Method in brief: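 Cell-based rPXR activation assay: rPXR cells, 2,000 per well, rested 5hr at 37 C, then exposed to compounds in DMSO for 24 hr at 37 C. Luciferase activity read by One-Glo luminescence after 30 min at room temperature.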
On the % scale 0 is the no-effect control and ±100 the full control effect.

Nc1ccc(S(=O)(=O)O)cc1
inactive: Potency [1] | Potency [2] | Potency [3] | Potency [4] | outcome [5] | Potency [6] | Potency [7] | Potency [8] | Potency [9] | Potency [10] | Potency [11]

CCCCCCCCCCOS(=O)(=O)O
active: Potency [9] 44.6 µM
inactive: Potency [1] | Potency [2] | Potency [3] | Potency [4] | outcome [5] | Potency [6] | Potency [8] | Potency [10] | Potency [12] | Potency [11]

CC(=O)[C@H]1CC[C@H]2[C@@H]3C=CC4=CC(=O)CC[C@@]4(C)[C@@H]3CC[C@]12C
inactive: Potency [1] | Potency [2] | Potency [3] | outcome [5] | Potency [6] | Potency [13] | Potency [14] | Potency [15] | Potency [10] | Potency [12] | Potency [11]
active: Potency [7] 26.6 µM | Potency [8] 2.75 µM | Potency [9] 38.9 µM

O=C(O)Cc1ccc(-c2ccccc2)cc1
inactive: Potency [1] | Potency [2] | Potency [3] | Potency [4] | Potency [6] | Potency [7] | max activation [16] -2.71% | Potency [13] | Potency [14] | Potency [15] | Potency [10] | Potency [12] | Potency [11]

Fc1ccccc1[C@@H](F)COC1CCC(Nc2ncnc3[nH]ncc23)CC1 (some centres not stated)
active: Potency [2] 27.3 µM | Potency [4] 30.6 µM | Potency [8] 79.6 µM | Potency [9] 31.7 µM
inactive: Potency [1] | Potency [3] | Potency [7] | Potency [10] | Potency [12] | Potency [11]

CCc1nn(CCCN2CCN(c3cccc(Cl)c3)CC2)c(=O)n1CCOc1ccccc1
active: Potency [2] 23.7 µM | Potency [4] 29.8 µM | Potency [7] 3.76 µM | Potency [16] 12.6 µM | Potency [15] 4.9 µM | Potency [12] 1.51 µM
inactive: Potency [1] | Potency [3] | outcome [5] | Potency [13] | Potency [9] | Potency [10]

CCCCCCCCCCCC[N+](C)(C)CCCS(=O)(=O)[O-]
inactive: Potency [1] | Potency [2] | Potency [3] | Potency [4] | Potency [6] | Potency [7] | Potency [15] | Potency [8] | Potency [9] | Potency [10] | Potency [12] | Potency [11]

CC(C)c1nnc2ccc(-c3ocnc3-c3cc(F)ccc3F)cn12
inactive: Potency [1] | Potency [2] | Potency [3] | Potency [4] | outcome [5] | Potency [6] | Potency [12] | Potency [11]
active: Potency [7] 48.6 µM | Potency [8] 56.4 µM | Potency [9] 5.64 µM | Potency [10] 35.6 µM

CC(N)CN (configuration not stated)
inactive: Potency [1] | Potency [2] | Potency [3] | Potency [4] | outcome [5] | Potency [6] | Potency [7] | Potency [10] | Potency [12] | Potency [11]
active: Potency [8] 60.5 µM

CC(C)(O)c1ccccc1CC[C@@H](SCC1(CC(=O)O)CC1)c1cccc(/C=C/c2ccc3ccc(Cl)cc3n2)c1
inactive: Potency [1] | Potency [2] | Potency [3] | outcome [5] | Potency [6] | Potency [7] | Potency [13] | Potency [15] | Potency [8] | Potency [9] | Potency [10] | Potency [12] | Potency [11]

CCCCC(CC)C(=O)OCCOCCOCCOCCOC(=O)C(CC)CCCC (configuration not stated)
active: Potency [7] 48.6 µM | Potency [8] 22.4 µM | Potency [9] 12.6 µM | Potency [10] 31.7 µM | Potency [11] 12.6 µM
inactive: Potency [1] | Potency [2] | Potency [3] | Potency [4] | Potency [6] | Potency [15]

CCOC(=O)/C=C/C(=O)O
inactive: Potency [1] | Potency [2] | Potency [3] | Potency [4] | outcome [5] | Potency [6] | Potency [7] | Potency [8] | Potency [9] | Potency [10] | Potency [12] | Potency [11]

CCCCCCCCCCCC[N+](C)(C)CC(=O)[O-]
active: Potency [10] 35.6 µM
inactive: Potency [1] | Potency [2] | Potency [3] | Potency [4] | outcome [5] | Potency [6] | Potency [7] | Potency [9] | Potency [11]

c1cc[c]([Bi]([c]2ccccc2)[c]2ccccc2)cc1
inactive: Potency [1] | Potency [2] | Potency [3] | outcome [5] | Potency [6] | Potency [10]
active: Potency [4] 61.1 µM | Potency [7] 15.4 µM | Potency [8] 0.283 µM | Potency [9] 1 µM | Potency [11] 2.24 µM

CC(C)CCCCCOC(=O)CCCCC(=O)OCCCCCC(C)C
inactive: Potency [1] | Potency [2] | Potency [3] | Potency [4] | outcome [5] | Potency [6] | Potency [15] | Potency [8] | Potency [10] | Potency [12]
active: Potency [9] 63.3 µM | Potency [11] 35.6 µM

c1ccc(COCc2ccccc2)cc1
inactive: Potency [1] | Potency [2] | Potency [3] | Potency [4] | outcome [5] | Potency [6] | Potency [7] | Potency [15] | Potency [10] | Potency [11]

O=C(CCCCCCCCC#CI)Oc1ccccc1
active: Potency [9] 17.4 µM
inactive: Potency [1] | Potency [2] | Potency [3] | Potency [4] | Potency [6] | Potency [7] | Potency [8] | Potency [12] | Potency [11]

CCCCN(CCCC)C(=S)SSC(=S)N(CCCC)CCCC
inactive: Potency [1] | Potency [2] | Potency [3] | Potency [6]
active: Potency [4] 27 µM | Potency [7] 30.3 µM | Potency [15] 28 µM | Potency [8] 17.7 µM | Potency [9] 2.8 µM | Potency [10] 35.2 µM | Potency [11] 5.58 µM

CC(C)(CCl)c1ccccc1
inactive: Potency [1] | Potency [2] | Potency [3] | Potency [4] | Potency [6] | Potency [7] | Potency [15] | Potency [8] | Potency [9] | Potency [10] | Potency [11]
